# Reference: PubChem BioAssay AID651791 (National Center for Advancing Translational Sciences (NCATS), 2012)
# Results filed as inconclusive are left out. Calls of active or inactive are those of the source. Calls come from the whole dose curve; as a rule, active = well fitted inhibition curve with a large enough effect; inconclusive = small, poorly fitted or top-dose-only effect; inactive = no such curve, though single readings can be large or run the other way.
# Assay: InCell qHTS Assay for Inhibitors of the mTORC1 Signaling Pathway in MEF (Tsc2-/-, p53-/-) Cells: Hit Validation; note: nearly all actives have a fitted effect of over 75% in size
# Conditions: phospho-rpS6 immunofluorescence, 24 h; activity change, negative = inhibition: at 38.3 µM (top of the series)
# Source text: The mammalian target of rapamycin (mTOR) is an intracellular serine/threonine kinase Aberrant regulation of mTOR signaling plays a causative role in a number of human diseases, including cancer, benign tumors such as lymphangioleiomyomatosis (LAM) and Tuberous Sclerosis Complex (TSC), and metabolic diseases such as diabetes and obesity. This project aims to identify inhibitors of ribosomal protein S6 (rpS6) phosphorylation. The phosphorylation of rpS6 is a key event downstream of mTOR activation. The assay uses a phospho-specific antibody of phospho-rpS6 to detect inhibitors of mTOR activation. Mutations in the Tsc1 and Tsc2 genes are the underlying genetic lesions responsible for TSC, causing constitutive activation of the mTORC1 pathway and leading to profound effects on cell metabolism. Aberrant metabolism in cancer has recently received significant attention as a target to develop therapeutic agents in the treatment of cancer.1 As Tsc2-/- cells have lost the ability to respond to energy and growth factor deprivation, these cells are unable to properly down regulate cellular biosynthetic processes in response to metabolic stress, and are thus extremely sensitive to glucose deprivation-induced death.2 A central goal of this project is to explore the unique cell survival and metabolic properties of cells with Tsc1 or Tsc2 by screening for compounds that selectively target the Tsc2-/- MEFs by screening both Tsc2-/- and WT MEF cell lines. We hope to better understand these aspects of TSC physiology in order to exploit them for therapeutic benefit. NIH Molecular Libraries Probe Production Centers Network [MLPCN] NIH Chemical Genomics Center [NCGC] MLPCN Grant: NS059428 Assay Submitter (PI): Blenis, John; Harvard University
# For quantitative high throughput analysis of mTORC1 signaling, we developed a cell-based assay for immuno-fluorescence based detection of rpS6 phosphorylation on the Acumen Explorer that will be used a platform for the primary small molecule screen. Mouse embryonic fibroblasts (MEFs) are cultured in 1536-well plates using DMEM + 10% FBS. Twenty-four hrs after plating, test compounds (solubilized in DMSO) are delivered and incubated with the cells for 24 hrs at 37 degree Celsius. Following the incubation, media with compound is aspirated and the cells are fixed in 4% paraformaldehyde (PFA) containing PBS + 0.2% TX-100. Next, PFA is aspirated, cells are washed two times with PBS plus 0.2% TX-100 and the cells are blocked for 1 hr at room temperature (blocking buffer: LiCOR Blocking Buffer plus 0.2% TX-100). This is followed by aspiration and staining with Alexa-488 conjugated-phospho-rpS6 Ser235/236 antibody for 2 hours at room temperature (Cell Signaling Technology # 4803, 1:50 dilution in blocking buffer). Cells are washed two times with PBS plus 0.2% TX-100, and stained with 10 uM propidium iodide (PI) for 20-25 minutes for cell number measurement (1:500 dilution of Hoescht staining is also added for IN Cell imaging). The plates are scanned on the Acumen Explorer laser scanning instrument (TTP Labtech) using the 488nm laser for simultaneous excitation of the Alexa-488 and PI. The fluorescence emission from the Alexa-488 conjugated rpS6 phospho-235/236 antibody staining is selected using a […] band pass filter. Fluorescence emission from the PI stain is selected using a 575-640 nm band pass filter. The normalized phospho-S6 staining is calculated as the ratio of the integrated Alexa 488 intensity divided by the integrated PI intensity for the single concentration rapamycin control (7.5 nM) and DMSO columns. […] Inhibition of the pathway is defined based on the normalized phospho-S6 intensity in rapamycin treated cells. […]
# Potency is the fitted concentration of half-maximal effect.
SMILES,"activity change, negative = inhibition",Potency
O=C(Nc1ccon1)c1cccn(Cc2cccc(Cl)c2)c1=O,-100%,
CCN(CC)CCSc1nc2ccccc2c(=O)n1-c1ccc(Cl)cc1,-100%,
CCN(CC)C(=O)c1ccc(NC(=O)CCn2nc(-c3ccc(C)cc3)c3ccccc3c2=O)cc1,-100%,
Cc1ccccc1-c1nc(CN2C(=O)CN=C(c3ccccc3)c3ccccc32)c(C)o1,-100%,
CCOc1ccc(CN(CCc2ccc3c(c2)OCO3)Cc2ccc(C)cc2)cc1,-100%,
Cc1ccccc1-n1c(/C=C/c2ccccc2F)nc2ccccc2c1=O,-100%,
CCOc1ccc(NC(=O)CSc2oc(-c3ccccc3)nc2S(=O)(=O)c2ccc(Cl)cc2)cc1,,3.69 µM (active)
Cc1ccc(-n2c(/C=C/c3ccc(Br)s3)nc3ccccc3c2=O)cc1C,-100%,
Cc1ccccc1-n1c(/C=C/c2c(C)[nH]c3ccccc23)nc2ccccc2c1=O,-100%,
COc1ccc2nc(NC(=O)c3nc(S(=O)(=O)Cc4cccc(C)c4)ncc3Cl)sc2c1,,18.5 µM (active)
